In PubChem BioAssay AID1852 (Sanford-Burnham Center for Chemical Genomics, 2009):
The whole screen tested about 2,500 compounds, of which about 1,100 (44%) were called active.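 The calls were made as follows: active = inhibition above 50% at 4 µM in the single-point screen; inactive = inhibition of 50% or less.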 So high a share suggests a set chosen from earlier hits. This is one part of the list.

assay: blockers of TNF-a NF-kB luciferase induction – cell-based, HEK293T NF-kB-Luc, luminescence, selectivity assay for NOD1/NOD2 signaling inhibitor project, primary screen (AID 1852); details: TNF-a induced, 14 h, at 4 µM, stronger effect = higher value

SMILES | inhibition
COc1ccc(CN(CCC(c2ccccc2)c2ccc(OC(C)C)cc2)C(=O)CCl)cc1OC (centres undefined) | -5.8% (inactive)
COc1ccc(C(=O)NC(=C(Cl)Cl)S(=O)(=O)c2ccc(C)cc2)cc1 | -46.2% (inactive)
Cc1cc(/C=C2\SC(=S)N(C)C2=O)c(C)n1-c1ccc(O)cc1 | 24.7% (inactive)
Cc1ccc(/C=C2/SC(=S)N(c3ccc(S(=O)(=O)Nc4nccs4)cc3)C2=O)cc1 | 21% (inactive)
O=C(N/N=C/c1cccc2cccnc12)c1ccccc1O | 53.1% (active)
Cc1ccc(-c2csc(N3CCC(NS(=O)(=O)c4ccc5c(c4)OCCO5)CC3)n2)cc1 | 48.7% (inactive)
CN(c1ccccc1)S(=O)(=O)c1cc(C(=O)Nc2nc3ccccc3[nH]2)ccc1Cl | 31.3% (inactive)
C=CCNC(=S)N/N=C(\C)c1ccccn1 | 111% (active)
COc1ccc(-c2nc(CN3CCN(c4ncnc5ccccc45)CC3)c(C)o2)c(OC)c1 | 23.9% (inactive)
CS(=O)(=O)c1ccc2nc(NC(=O)CCS(=O)(=O)c3ccccc3)sc2c1 | 36.3% (inactive)
O=C(CCl)N1c2ccccc2OCC1c1ccccc1 (centres undefined) | 62.2% (active)
CC1CC(C)CN(C(=O)CSc2nc(Cc3cccs3)nc3ccccc23)C1 (centres undefined) | -34.3% (inactive)
N#Cc1ccc(Cl)cc1NC(=O)CSc1nc2nc(-c3cccs3)cc(C(F)(F)F)c2c(=O)[nH]1 | 46.8% (inactive)
c1cc(-c2nnc3sc(C4CCCCC4)nn23)ccn1 | 57.5% (active)
CCCc1ccc(-c2c(C)sc(NC(=O)c3ccnn3C)c2C#N)cc1 | 86.3% (active)
O=S(=O)(Nc1cccc2ncccc12)c1cccs1 | 98.1% (active)
CCCCCc1ccc(OCCCC[n+]2ccc(C)cc2)c(CCCCC)c1 | 6.6% (inactive)
O=c1oc2ccc(Br)cc2cc1S(=O)(=O)c1ccc(F)cc1 | 68% (active)
O=C(NCCCSc1ccccc1)c1cc(Cl)ccc1O | 80.1% (active)
N#Cc1ccc(C(=O)Nc2nc(-c3cccs3)c(C(=O)C(F)(F)F)s2)cc1 | 70% (active)
O=C(c1ccc(-c2ccccc2)cc1)N1CCN(c2ccccn2)CC1 | 18.3% (inactive)
O=C(Nc1cc(C(F)(F)F)cc(C(F)(F)F)c1)Nc1cnn(-c2ccc([N+](=O)[O-])cc2)c1C(F)(F)F | 48.5% (inactive)
O=C(Nc1ccccc1C(=O)O)c1cc(S(=O)(=O)Nc2ccccc2)ccc1Cl | 58.9% (active)
Oc1ccc(Cl)cc1/C=C/c1ccc2cccc(O)c2n1 | 8.6% (inactive)
COc1cccc(N2CCN(c3ncnc4c3[nH]c3ccc(F)cc34)CC2C)c1 (centres undefined) | 110% (active)
O=C(CSc1nc2ccccc2c(=O)[nH]1)Nc1ccccc1C(F)(F)F | 21.5% (inactive)
Cc1ccc(C(=O)Nc2ccccc2N2CCCCC2)cc1[N+](=O)[O-] | -17.9% (inactive)

SMILES | inhibition
CCN1/C(=C/C(C)=C/c2sc3ccccc3[n+]2CC)Sc2ccccc21 | 71.8% (active)
CC(C)NC(=O)c1sc(=S)n2c1[nH]c(=O)c1ccc(C(=O)NCCc3ccc(Cl)cc3)cc12 | 42.5% (inactive)
Cc1nc(C)c(-c2ccc(SCC(=O)Nc3cccc(Cl)c3)nn2)s1 | 35% (inactive)
O=c1cc(-c2ccccc2)nc2c(-c3ccccc3)c(C(F)(F)F)[nH]n12 | 73.9% (active)
Oc1cc2c(cc1C(c1ccc(Cl)c(Cl)c1)N1CCCC1)OCO2 (centres undefined) | -22.5% (inactive)
O=C(Nc1sc2c(c1C(=O)O)CCCC2)c1ccccc1Cl | 25% (inactive)
CC(=O)c1c(C)n(-c2ccc(Cl)cc2)c2ccc(O)cc12 | 12.3% (inactive)
COc1ccccc1-c1cc(C(F)(F)F)nc(S(=O)(=O)CCCC(=O)N2CCOCC2)n1 | 51.1% (active)
Cc1cc(C(=O)CN2C(=O)c3ccccc3S2(=O)=O)c(C)n1CC1CCCO1 (centres undefined) | 96.8% (active)
Cc1ccc(NC(=O)COc2ccc(/C=C3/SC(=Nc4ccccc4)N(Cc4cccnc4)C3=O)cc2)cc1 | 14.5% (inactive)
COc1cc(CNc2ccc3[nH]c(=O)[nH]c3c2)ccc1OCc1cccc(C)c1 | 44.3% (inactive)
COc1ccc(C(NC(C)=O)c2ccc3cccnc3c2O)c(OC)c1 (centres undefined) | 99.8% (active)
C=CCn1c(C)c(/C=C/c2cc[n+](C)cc2)c2ccccc21 | 12% (inactive)
COc1ccc(-c2nc3nc(N)nn3cc2C)cc1F | 22.9% (inactive)
COc1ccccc1OCc1nnc(SCC(N)=O)n1-c1ccccc1 | 0.9% (inactive)
O=C(N/N=C1/C(=O)c2cccc3cccc1c23)c1ccc(Cl)cc1 | 81% (active)
Cc1ccc(S(=O)(=O)n2c(N)nc3ccccc32)cc1 | -1.7% (inactive)
CC(C)c1ccc(S(=O)(=O)/N=C2\C=C(NS(=O)(=O)c3ccccc3)C(=O)c3ccccc32)cc1 | 103% (active)
C=C(C)C(=O)O[C@H]1C/C(C)=C\C(=O)/C=C(\C)[C@H](O)[C@@H]2OC(=O)C(=C)[C@@H]21 | 102% (active)
S=C(NCCc1ccccc1)Nc1cccc2cnccc12 | 69.1% (active)
COc1ccc(N(C(=O)CCl)C(C(=O)NCCc2ccccc2)c2cccs2)cc1 (centres undefined) | 60.3% (active)
C=CC[n+]1c(-c2ccc(Cl)cc2Cl)csc1Nc1c(C)n(C)n(-c2ccccc2)c1=O | 28.9% (inactive)
O=C(c1ccc(S(=O)(=O)Cc2cc(F)ccc2F)c([N+](=O)[O-])c1)N1CCCCC1 | -1.2% (inactive)
CCCCN(CC)S(=O)(=O)c1ccc(C(=O)Nc2nnc(-c3ccccc3Cl)o2)cc1 | 59.6% (active)
Cc1nn(-c2ccccc2)c2nc(C(Cl)(Cl)Cl)[nH]c(=O)c12 | 23.6% (inactive)
CC1=CC(=O)C=C(C)C1=NOS(=O)(=O)c1ccccc1 | 48.1% (inactive)
COc1cc(S(=O)(=O)n2cnc(C)c2)ccc1Br | -6% (inactive)
